Out of some 69,000 compounds screened, about 8,600 (12%) showed an effect of 50% or more. This is one part of a sample in which strong results are shown more often than they occur.

Drawing on ChEMBL document CHEMBL4513216, “Probing the Open Global Health Chemical Diversity Library for Multistage-Active Starting Points for Next-Generation Antimalarials” (ACS Infect Dis, 2020), this text covers INHIBITION for 107 compounds.

The assay deals with Plasmodium berghei. The experiment in a line: Screen against P. berghei liver stage (PbLuc), transformed with Luciferase, at 10uM. It counts as functional, HepG2. Conditions: tested at 10 uM.
For `CCOc1ccc(Cl)c(C(=O)N2CCCC(N3CCCC3)C2)n1` (configuration not stated), the INHIBITION is reported as 23.3%.
In the case of `NS(=O)(=O)c1ccc(C(=O)N2CCCC2c2ccccc2)o1` (configuration not stated), the INHIBITION was 12.7%.
For `CCOC1COC2(CCN(c3ncc(C)cn3)CC2)C1` (configuration not stated), the INHIBITION was found to be 10.6%.
With `O=C1NCC2(CCCN(Cc3ccccc3OCCO)C2)O1` (configuration not stated), the INHIBITION is recorded as 44.3%.
As to `Cc1n[nH]c(C)c1CC(=O)N1CCC(O)(CN2CCOCC2)C1` (configuration not stated), the INHIBITION is -23.55%.
As for `CCn1nc(C)c(CCNC(=O)C2CCCN(C3CCCC3)C2)c1C` (configuration not stated), the INHIBITION is -23.4%.
As for `Cc1ccc2nc(NCCCN3CCCCCC3=O)n(C)c(=O)c2c1`, the figure is 8.97%; as for `CNC(=O)C1CCCN(C(=O)c2ccccc2-n2cc(CN)cn2)C1` (configuration not stated), 1.62%.
On to `CC(CNC(=O)N1CCS(=O)(=O)CC1)Cc1cccs1` (configuration not stated), for which the INHIBITION was 16.1%.
As to `CCS(=O)(=O)N1CCc2c(COC)cncc2C1`, the INHIBITION is recorded as 23.1%.
In the case of `COc1cc(C#N)ccc1OCC(=O)NS(=O)(=O)c1ccccc1`, the INHIBITION was determined as 50.6%.
In the case of `O=C1NC(C(=O)NCc2cccnc2Oc2ccc(F)cc2F)CO1` (configuration not stated) it was 9.52%; in that of `COCCC(=O)N1CCn2cc(CN3CCN(C)CC3)nc2C1`, -17.2%; in that of `CC(C)N1CCc2c(c(COc3cccnc3)nn2CC2CC2)C1`, 12.7%.
In the case of `COc1ccc(NC(=O)CCn2nc(-c3cccs3)oc2=O)cc1OC`, the INHIBITION is -22.9%.
For `O=C(C1CCOCC1)N1CCO[C@H]2[C@H](OCC3CC3)CC[C@@H]21`, the INHIBITION turned out to be -37.4%.
Consider `Cc1ccc(CN(CCN(C)C)Cc2ncc[nH]2)s1`, for which the INHIBITION was 17.6%.
Regarding `COC(=O)c1ccc(N2CCN(C(=O)c3cnn(C)c3)C(C)C2)cc1` (configuration not stated), the INHIBITION is listed as 63.6%.
As for `O=C(c1ccccn1)N1CCN(c2ccc(-n3cccc3)nn2)CC1`, the figure is 27.6%; as for `CN(C)S(=O)(=O)N1C[C@H]2CC[C@@H](C1)N(Cc1cccc(C#N)c1)C2`, -6.88%.
In the case of `COCc1noc(CN2CCCCC2CCc2cccs2)n1` (configuration not stated), the INHIBITION was 51.2%.
Consider `CC(=O)N1CCc2ccc(NC(=O)c3cn(C)nn3)cc2C1`, for which the INHIBITION is listed as 24.2%.
For the compound `CCCS(=O)(=O)NCC1OCCc2cn(CC3CCOCC3)nc21` (configuration not stated), the INHIBITION was found to be 55.5%.
Consider `CCOCCC(=O)N1CCCC(c2ncc[nH]2)C1` (configuration not stated), for which the INHIBITION was found to be 48.1%.
As to `Cc1nc(Nc2ccccn2)cc(C2CCCN2C2CCOCC2)n1` (configuration not stated), the INHIBITION was 20.8%.
In the case of `CCOC(=O)C1CCN(C(=O)CN2CCCC2Cc2ccccc2)CC1` (configuration not stated) it was -4.93%; in that of `NC(=O)c1ccc(NC(=O)c2ccncc2F)cn1`, 9%; in that of `COCCC(Cc1cccc(Br)c1)C(=O)N(C)C` (configuration not stated), -28.4%.
Turning to `Cc1ncsc1CN1C[C@@H](O)[C@](O)(CNC(=O)c2ccccn2)C1`, the INHIBITION turned out to be 18.9%.
As for `CNc1nc(C(=O)N2CCCC(CO)(CCCOC)C2)cs1` (configuration not stated), the figure is 58.6%; as for `COc1ccc2c(C(=O)N(C)C)cc(-c3cnc(N)nc3)nc2c1`, 15.7%; as for `CC(=O)NC1CCN(c2cc(C3CCNCC3)ccn2)CC1`, 20.2%.
On to `CC(C)=CCC1(C(=O)O)CCCN(c2ccnc(N)n2)C1` (configuration not stated), for which the INHIBITION is reported as 15%.
On to `C[C@@H]1CN(C(=O)CCCN2CCOCC2)C[C@@]1(O)C1CC1`, for which the INHIBITION is given as 37.7%.
With `CCS(=O)(=O)N1C[C@H]2CN(c3cnn(C)c3)C(=O)[C@H]2C1`, the INHIBITION amounted to 60%.
For `OC1CCN(Cc2c(-c3ccco3)[nH]c3ncccc23)CC1`, the INHIBITION is 32.3%.
On to `COc1ccc(CN(Cc2cccnc2)CC2CCCO2)c(OC)c1` (configuration not stated), for which the INHIBITION is given as 22.2%.
As for `Cc1nn(CCO)cc1CN1CCCC1c1nc2c(C)cccc2[nH]1` (configuration not stated), the figure is 71.1%; as for `NC(=O)c1cccc2nc([C@H]3CCN(Cc4ccccn4)C3)[nH]c12`, 66.6%; as for `COCCN1CCC(CNC(=O)C2(c3ccccc3)CCC2)C1` (configuration not stated), 45.7%.
Turning to `CCn1ccnc1CN1CCN(CC(O)c2ccc(OC)cc2)CC1` (configuration not stated), the INHIBITION was 0.8%.
In the case of `Cc1cccnc1CCNCC1(O)CCCN(CC2CCCCC2)C1=O` (configuration not stated), the INHIBITION was determined as 25.8%.
With `Cc1ccc(C(=O)N2CC[C@@H]3[C@H]2CCC(=O)N3CCN(C)C)cn1`, the INHIBITION is recorded as 79.2%.
For the compound `Cc1nc(C)n(CC2CN(Cc3cscn3)CCO2)n1` (configuration not stated), the INHIBITION was determined as 21.935%.
`CCc1ncc2c(n1)CN(CC(=O)Nc1cc(C)on1)CC2`: the INHIBITION is given as -7.31%.
With `CSc1ccc(CN(C(=O)c2cc(C)[nH]c(=O)c2)C2CC2)cc1`, the INHIBITION was 50.8%.
As to `CNC(=O)c1cnc(C=Cc2cc(OC)c(O)c(OC)c2)s1`, the INHIBITION worked out at 50%.
Take `CC(C)c1nc(CS(=O)(=O)Cc2noc(C3CC3)n2)cs1`: the INHIBITION was found to be 47.6%.
Consider `Cc1ccc(CN2CCN(c3ncnc4[nH]cnc34)CC2CCO)cc1` (configuration not stated), for which the INHIBITION came to 20%.
In the case of `CC(C)(C)n1ncc2c1NC(=O)CC2c1cccc(O)c1` (configuration not stated), the INHIBITION turned out to be -5.22%.
On to `Cc1occc1C(=O)NCC(=O)N(C)CCCOc1ccc(F)cc1`, for which the INHIBITION was 26.7%.
As for `O=C([C@H]1CN(Cc2ccc(F)cc2)C[C@H]2OCC[C@@H]12)N1CCCO1`, the INHIBITION worked out at 24.9%.
As to `C(=C\c1ccccc1)/CNCC1CCc2nncn2C1` (configuration not stated), the INHIBITION came out at 17.1%.
With `CC(=O)N1Cc2nc(C(=O)NCCc3cccnc3)oc2C1`, the INHIBITION is on record as 70.7%.
`CCc1ncc(C(=O)N2CCN(Cc3ncccc3C)CC2)cn1`: the INHIBITION is listed as 7.25%.
For `COCCCn1ccc(NCc2ccc(NC(C)=O)cc2)n1`, the INHIBITION is given as 19.7%.
`CC(C)=CCCC1(C)C=Cc2c(cc(C)n(CC(=O)O)c2=O)O1` (configuration not stated): the INHIBITION turned out to be 18.3%.
Turning to `CCOCC1c2c(cnn2C)CCN1C(=O)c1cc(C)on1` (configuration not stated), the INHIBITION was 37.6%.
In the case of `Cc1ocnc1C(=O)N1CCCN(Cc2cscn2)CC1`, the INHIBITION is on record as 35.3%.
For the compound `CCOCCCn1c(NC(=O)c2ccc(C)nc2)nc2ccccc21`, the INHIBITION is reported as 37.2%.
For the compound `COc1ccc2[nH]cc(C(=O)N3C[C@@H](O)[C@H](NS(C)(=O)=O)C3)c2c1`, the INHIBITION is recorded as 14.6%.
As to `c1cnn(C2CN(c3ncnc4[nH]ccc34)C2)c1`, the INHIBITION is on record as -4.73%.
As for `CC(C)(C)CC(=O)NCCn1ccc(-c2ccncc2)n1`, the INHIBITION was -4.99%.
As for `CC(C)(C)OC(=O)N1CC(=O)N(CCc2ccccc2)CC(O)C1` (configuration not stated), the figure is 9.36%; as for `CCNC(=O)C1CCN(c2cc(CC)nc3ccnn23)C1` (configuration not stated), 52.2%; as for `CNc1ncc(C(=O)N2CCOC(C(=O)Nc3ccccc3)C2)cn1` (configuration not stated), -8.58%.
Turning to `CCCOCC1CCN(C(=O)c2cnc(-c3cccnc3)nc2O)C1` (configuration not stated), the INHIBITION was -27.3%.
As for `Cc1noc(C)c1CN1C[C@@H]2COC[C@@H](C(=O)N3CCCO3)[C@@H]2C1`, the INHIBITION was determined as 57.9%.
As for `COCC(NC1CCSCC1)c1ccnn1C` (configuration not stated), the figure is 47.6%; as for `CCOC(=O)c1cnn(C2CCN(C(=O)CC3CCCC3)CC2)c1N`, 26.1%; as for `COc1ccc(CN2CCN(C(=O)c3ccc(C)n3C)CC2)cc1`, 46.2%.
In the case of `CCO[C@@H]1CO[C@@]2(CCCN(S(=O)(=O)c3ccccc3)C2)C1`, the INHIBITION came out at 64.9%.
In the case of `Clc1nc2ccccn2c1CNCC1CN(C2CC2)CCO1` (configuration not stated) it was -34.4%; in that of `c1csc(CN2CCc3onc(Cn4cccc4)c3C2)c1`, 2.41%.
For the compound `Cc1cc(C2CCCN2C(=O)c2cnn(C)c2)on1` (configuration not stated), the INHIBITION turned out to be 0.8%.
With `Cc1ccc(C(=O)N2CCC3(CCN(c4ccsc4)C3=O)C2)cn1` (configuration not stated), the INHIBITION is reported as -14.3%.
As to `OC(CNCCc1nnc2ccccn12)c1ccc2c(c1)OCO2` (configuration not stated), the INHIBITION is -20.5%.
On to `c1cnc(-c2nc(CN3CCC(c4ccn[nH]4)CC3)cs2)nc1`, for which the INHIBITION amounted to 12.8%.
Consider `CCC(C)NC(=O)Nc1ccc(CN2CCOC2=O)cc1` (configuration not stated), for which the INHIBITION is recorded as 29%.
Turning to `Cc1nc(CN(Cc2ccccc2F)C2CCC2)no1`, the INHIBITION is -16.6%.
Consider `Cc1c[nH]c(CN(C)C(=O)[C@@]23CNC[C@@H]2CN(c2ncccn2)C3)n1`, for which the INHIBITION is 30%.
With `Cc1cnc(CN(Cc2ccccc2)CC2CCOCC2)cn1`, the INHIBITION worked out at 14.2%.
Regarding `CN1C[C@@H](c2cccc(F)c2)[C@H]2[C@H]1CCCCCN2C(=O)C1CC1`, the INHIBITION turned out to be 12.2535%.
For the compound `CSCC[C@H](NC(=O)Cn1ccc2ccc(Cl)cc21)C(=O)O`, the INHIBITION is -30.8%.
As for `CCOCC1CN(C(=O)c2ccnnc2)Cc2cnn(CC)c21` (configuration not stated), the figure is 5.44%; as for `O=C(NCCNc1ncccn1)N1CCN(Cc2cccnc2)CC1`, 57.8%; as for `CN(C)C(=O)CN1C[C@H]2CN(Cc3cccc(F)c3)C(=O)[C@H]2C1`, 25.2%.
Take `O=C(NCCCSc1ccc(F)cc1)C1CCc2cn[nH]c2C1` (configuration not stated): the INHIBITION is 50.8%.
`COc1ncc(NCc2ccc(F)cc2)cc1C(N)=O`: the INHIBITION is -5.1%.
With `CS(=O)(=O)N1C[C@@H](O)[C@H](N2CCN(c3ccccc3)CC2)C1`, the INHIBITION is reported as -18.8%.
Regarding `CCOCC1CN(CC2CC2)Cc2nn(C)cc21` (configuration not stated), the INHIBITION stood at 52%.
As for `Cc1nc(C(=O)N(C)CC(F)(F)C(F)(F)F)c2ccccn12`, the INHIBITION is reported as 3.03%.
For the compound `CN(CC(=O)NC(N)=O)CC1(c2ccc(Br)cc2)CC1`, the INHIBITION is -17.3%.
Take `CN(CC1CCN(CCO)CC1)CC(O)c1ccc(F)cc1F` (configuration not stated): the INHIBITION was found to be 59.1%.
In the case of `CCN1C[C@@H]2CN(S(=O)(=O)c3cccs3)C[C@@H]2C1=O` it was -24.5%; in that of `COCc1nc(C(=O)N2CCCC2c2cccs2)cs1` (configuration not stated), 42%; in that of `COCCCN(Cc1ccc(F)cc1Cl)C1CCS(=O)(=O)C1` (configuration not stated), 34.9%.
Consider `COCCN1CC[C@]2(CN(C(=O)c3cccs3)C[C@H]2C)C1=O`, for which the INHIBITION was 22.4%.
As to `COCCNc1nc(NCCc2ccccc2)nc2nccnc12`, the INHIBITION is recorded as -14.9%.
In the case of `CNc1cc(C)nc(C2CCN(CCO)CC2)n1` it was -2.09%; in that of `Cc1nc(C2CCCN(C(=O)CCCn3cccn3)C2)no1` (configuration not stated), 53.5%; in that of `O=C(NN1CCCc2ccccc21)c1c[nH]c(=O)[nH]1`, 32.3%.
As to `Cc1nccn1CCC(=O)N1CCCN(CCCc2ccccc2)CC1`, the INHIBITION came out at 51.5%.
On to `O=C(NC1CCC1)c1c2c(N3CCCC3)ncnc2n2ccccc12`, for which the INHIBITION is 46.2%.
As for `Cc1ncsc1C(=O)NC1CCN(Cc2ccc(C(F)(F)F)cc2)CC1`, the INHIBITION is 62.6%.
As for `Fc1ccc(-c2nc(CNC3CCc4ncnn4C3)co2)cc1` (configuration not stated), the figure is 23.7%; as for `O=C(c1cc(-n2cccn2)ccc1Cl)N1CCC(N2CCCC2=O)CC1`, 18.5%.
